Results as given in PubChem BioAssay (NCI).
This is part of a sample that, as a whole, favours compounds with a hit. Of some 83,000 tested, about 20% had one in any assay.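 The test compound was applied at a single concentration to cells in 96-well plates for 48 hours, and percent growth was recorded.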 Unmarked numbers belong to inactive results. The source made the active and inactive calls. How the source made its calls: active means growth percent below 10; inactive means the rest.

These compounds were tested on NCI-H522 lung (assay: NCI-60 one-dose screen, 48 h (100 = growth as untreated, 0 = no growth, -100 = all killed)). Details: 10 µM unless noted.
In the case of `Nc1c(C(=O)Nc2c(Cl)cccc2Cl)sc2nc3c(cc12)CCCC3`, the growth is reported as 62.8%.
Compound `COc1cc2ncnc(Nc3ccc(OCc4cccc(F)c4)c(Cl)c3)c2cc1NC(=O)C1CCCC1` has a growth of 50%.
Compound `O=C(N/N=C/c1ccccc1SSc1ccccc1/C=N/NC(=O)c1ccccc1)c1ccccc1` has a growth of 54%.
`C[C@@H]1CCCCCCCCC[C@H](O)C(=O)C[C@@H](SC[C@@H](O)C(=O)O)C(=O)O1` was tested, and the growth was 66.4%.
For `C=C(C)[C@@H]1CC[C@]2(C)[C@H](CC=C3[C@@H]4CC(C)(C)CC[C@]4(C(=O)OC)CC[C@]32C)[C@@]1(C)CC/C(N)=N/O`, the growth was 33.5%.
`C=C(C)[C@@H]1CC[C@]2(C)[C@H](CC=C3[C@@H]4CC(C)(C)CC[C@]4(C=O)CC[C@]32C)[C@@]1(C)CCCN` was tested, and the growth was 91.8%.
Work on `Cc1ccc(/C=C(\C#N)c2cc3ccccc3n2C)cc1` yielded a growth of 31.3%.
Compound `N=C(N)c1ccc(S(N)(=O)=O)cc1` has a growth of 91.8%.
In the case of `COc1ccc(-c2cc(=O)oc3ccc(Cl)cc23)cc1F`, the growth is reported as -27.8% (active).
For `CCSc1sc(-c2ccc(C)cc2)nc1[P+](c1ccccc1)(c1ccccc1)c1ccccc1`, the growth was -10.4% (active).
In the case of `COC(=O)[C@]12CC[C@@H](C)[C@H](C)[C@@H]1C1=CC(=O)[C@@H]3[C@@]4(C)C[C@@H](O)[C@H](O)[C@@]5(C)COC(=C45)C[C@@]3(C)[C@]1(C)CC2`, the growth is reported as 51%.
`O=S(=O)(NCCNc1cc(-c2cn(-c3ccccc3)nc2-c2cccc(O)c2)ccn1)c1ccc(Br)cc1` showed a growth of 31.9%.
Work on `Brc1ccc2[nH]cc(-c3nc(-c4c[nH]c5ncccc45)cs3)c2c1` yielded a growth of 25%.
In the case of `Cc1ccc(-c2ccc(Nc3ccccc3)nn2)cc1S(N)(=O)=O`, the growth is reported as 96.1%.
With `Cn1c2c(Cl)c(Cl)ccc2c2c(C#N)c[nH]c(=O)c21` the growth was 95.5%.
In the case of `C/C(=N/NC(N)=S)C(=O)O`, the growth is reported as 95.9%.
In the case of `CCCCC[C@H]1C/C=C2/C(=O)C=C[C@@H]2C/C=C\CCCC(=O)O[C@@H](CCCCC)C/C=C2/C(=O)C=C[C@@H]2C/C=C\CCCC(=O)O1`, the growth is reported as -81.7% (active).
`C#CCn1c(C)cc(C)c(C#N)c1=O` showed a growth of 103%.
`N#CC1C(=N)Cc2ccccc2-c2ccccc21` (configuration not stated) was tested, and the growth was 8.86% (active).
Compound `Cc1cc(N2CCCCC2)nc(N(CCNc2ccnc3cc(Cl)ccc23)Cc2ccco2)n1` has a growth of 19.1%.
Compound `C[C@@H](C(=O)O)c1ccc2c3cc(Cl)ccc3n(Cc3cc(=O)oc4ccc(Cl)cc34)c2c1` has a growth of 90.7%.
`C=C1C(=O)O[C@H]2[C@H]1CC/C(COC(=O)NCc1cc3ccccc3[nH]1)=C\CC[C@@]1(C)O[C@@H]21` was tested, and the growth was -84.4% (active).
In the case of `CCOC(=O)N1CCN(CCCCOc2ccc(C(C)(C)CC)cc2)CC1`, the growth is reported as 77.8%.
`OCC(CO)(CCl)CCl` showed a growth of 91.1%.
`COc1ccc(-c2cc(/C=C/C(=O)c3ccc(N)cc3)[nH]n2)cc1` was tested, and the growth was -24.3% (active).
`CC(C)(C)c1nc(-c2ccc(O)c(O)c2)cs1` showed a growth of 21%.
For `Brc1ccc(Cn2nnnc2-c2ccn(-c3ccccc3)n2)cc1`, the growth was -1.66% (active).
Work on `COC(=O)C(Cc1ccccc1)n1cc(COc2nc(Cl)nc(Nc3ccc(Cl)cc3)n2)nn1` (configuration not stated) yielded a growth of 88.2%.
With `COc1cccc(-c2nn(-c3ccccc3)cc2-c2ccnc(NCCNS(=O)(=O)c3ccccc3)c2)c1` the growth was 9.95% (active).
With `Nc1c(C(=O)Nc2cccc3ccccc23)sc2nc3c(cc12)CCCC3` the growth was 11.7%.
For `Cn1cc(-c2csc(-c3cn(CCN)c4ccc(F)cc34)n2)c2cccnc21`, the growth was 81.2%.
`COc1ccc(NC(=S)N/N=C/c2ccccc2SSCCC(=O)OC[C@H]2O[C@H](O)[C@H](O)[C@@H](O)[C@@H]2O)cc1` showed a growth of 58.4%.
In the case of `c1ccc(-c2nc(Nc3ccc(-c4nc5ccccc5[nH]4)cc3)nc(N3CCOCC3)n2)cc1`, the growth is reported as -68.2% (active).
With `COc1cnc2c(c1)C(=O)c1c-2n(CCCNC2=NCCS2)c(=O)c2cc([N+](=O)[O-])ccc12` the growth was 22.8%.
For `OCCNc1nc(Nc2ccc(Cl)c(Cl)c2)nc2ccccc12`, the growth was 62%.
`Oc1ccc(CCC2CCCC(CCc3ccc(OCCF)cc3)N2)cc1` (configuration not stated) showed a growth of 95.3%.
`Cc1ccsc1-c1ccc2c(c1)COC2(CCCN(C)C)c1ccc(F)cc1` (configuration not stated) showed a growth of 55.1%.
Compound `COc1ccc(NC(=O)c2ccoc2COc2ccccc2)cc1` has a growth of 90.2%.

The compounds below were run on A549/ATCC NSCLC in the same assay as above. Details: 10 µM unless noted.
`O=C(N/N=C/c1ccccc1SSc1ccccc1/C=N/NC(=O)c1ccccc1)c1ccccc1` showed a growth of 49.6%.
Work on `C[C@@H]1CCCCCCCCC[C@H](O)C(=O)C[C@@H](SC[C@@H](O)C(=O)O)C(=O)O1` yielded a growth of 85.8%.
In the case of `C=C(C)[C@@H]1CC[C@]2(C)[C@H](CC=C3[C@@H]4CC(C)(C)CC[C@]4(C(=O)OC)CC[C@]32C)[C@@]1(C)CC/C(N)=N/O`, the growth is reported as -28.8% (active).
With `C=C(C)[C@@H]1CC[C@]2(C)[C@H](CC=C3[C@@H]4CC(C)(C)CC[C@]4(C=O)CC[C@]32C)[C@@]1(C)CCCN` the growth was 77.6%.
`Cc1ccc(/C=C(\C#N)c2cc3ccccc3n2C)cc1` gave a growth of 31.2%.
In the case of `N=C(N)c1ccc(S(N)(=O)=O)cc1`, the growth is reported as 91.9%.
`COc1ccc(-c2cc(=O)oc3ccc(Cl)cc23)cc1F` was tested, and the growth was 10.8%.
`CCSc1sc(-c2ccc(C)cc2)nc1[P+](c1ccccc1)(c1ccccc1)c1ccccc1` was tested, and the growth was 3.64% (active).
`COC(=O)[C@]12CC[C@@H](C)[C@H](C)[C@@H]1C1=CC(=O)[C@@H]3[C@@]4(C)C[C@@H](O)[C@H](O)[C@@]5(C)COC(=C45)C[C@@]3(C)[C@]1(C)CC2` was tested, and the growth was 41.6%.
For `CCCCC[C@H]1C/C=C2/C(=O)C=C[C@@H]2C/C=C\CCCC(=O)O[C@@H](CCCCC)C/C=C2/C(=O)C=C[C@@H]2C/C=C\CCCC(=O)O1`, the growth was -43.5% (active).
In the case of `C#CCn1c(C)cc(C)c(C#N)c1=O`, the growth is reported as 104%.
`Cc1cc(N2CCCCC2)nc(N(CCNc2ccnc3cc(Cl)ccc23)Cc2ccco2)n1` gave a growth of 36.6%.
In the case of `C[C@@H](C(=O)O)c1ccc2c3cc(Cl)ccc3n(Cc3cc(=O)oc4ccc(Cl)cc34)c2c1`, the growth is reported as 102%.
`C=C1C(=O)O[C@H]2[C@H]1CC/C(COC(=O)NCc1cc3ccccc3[nH]1)=C\CC[C@@]1(C)O[C@@H]21` gave a growth of 77.4%.
In the case of `CCOC(=O)N1CCN(CCCCOc2ccc(C(C)(C)CC)cc2)CC1`, the growth is reported as 95.7%.
In the case of `OCC(CO)(CCl)CCl`, the growth is reported as 76.7%.
`COC(=O)C(Cc1ccccc1)n1cc(COc2nc(Cl)nc(Nc3ccc(Cl)cc3)n2)nn1` (configuration not stated) was tested, and the growth was 102%.
`COc1cccc(-c2nn(-c3ccccc3)cc2-c2ccnc(NCCNS(=O)(=O)c3ccccc3)c2)c1` showed a growth of 34.4%.
Compound `Cn1cc(-c2csc(-c3cn(CCN)c4ccc(F)cc34)n2)c2cccnc21` has a growth of 42%.
`COc1ccc(NC(=S)N/N=C/c2ccccc2SSCCC(=O)OC[C@H]2O[C@H](O)[C@H](O)[C@@H](O)[C@@H]2O)cc1` was tested, and the growth was 55.1%.
In the case of `c1ccc(-c2nc(Nc3ccc(-c4nc5ccccc5[nH]4)cc3)nc(N3CCOCC3)n2)cc1`, the growth is reported as -68.4% (active).
In the case of `COc1cnc2c(c1)C(=O)c1c-2n(CCCNC2=NCCS2)c(=O)c2cc([N+](=O)[O-])ccc12`, the growth is reported as -77.2% (active).
`Cc1ccsc1-c1ccc2c(c1)COC2(CCCN(C)C)c1ccc(F)cc1` (configuration not stated) showed a growth of 45.9%.
With `COc1ccc(NC(=O)c2ccoc2COc2ccccc2)cc1` the growth was 102%.
